# From PubChem BioAssay
# TDP1 block: inhibitors of human tyrosyl-DNA phosphodiesterase TDP1. Q9NUW8. recombinant TDP1, AlphaScreen DNA substrate cleavage. Potency, µM (doses to about 130 µM), for inactives: at the highest dose activity change, negative = inhibition, most hits filed as inhibitors. 350,000 tested, 0.28% active. AID 485290; note: nearly all actives have a fitted effect of over 40% in size
# Target sequence (Q9NUW8 whole entry, looked up): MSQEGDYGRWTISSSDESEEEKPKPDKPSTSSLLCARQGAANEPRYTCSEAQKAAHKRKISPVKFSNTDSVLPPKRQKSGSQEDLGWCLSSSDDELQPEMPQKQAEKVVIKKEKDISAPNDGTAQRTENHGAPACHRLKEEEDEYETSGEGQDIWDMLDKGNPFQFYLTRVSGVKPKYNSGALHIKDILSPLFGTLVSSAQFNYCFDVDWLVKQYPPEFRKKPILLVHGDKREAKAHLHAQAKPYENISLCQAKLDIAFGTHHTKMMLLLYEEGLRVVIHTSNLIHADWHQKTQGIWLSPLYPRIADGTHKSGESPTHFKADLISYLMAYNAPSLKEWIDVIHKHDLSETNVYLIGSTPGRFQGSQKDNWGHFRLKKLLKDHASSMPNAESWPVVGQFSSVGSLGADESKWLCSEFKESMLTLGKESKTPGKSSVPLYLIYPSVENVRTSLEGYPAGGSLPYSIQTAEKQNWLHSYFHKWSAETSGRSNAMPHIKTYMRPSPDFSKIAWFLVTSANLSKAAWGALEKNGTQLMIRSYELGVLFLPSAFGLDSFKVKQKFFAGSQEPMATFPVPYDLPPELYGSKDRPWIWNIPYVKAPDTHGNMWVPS
#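 AlphaScreen read-out: signal falls as enzyme removes the 3' tyrosine-FITC from a 5'-biotinylated DNA oligo (15 nM, 5 min, RT). Enzyme was E. coli-made recombinant Tdp1 at 1 nM, exposed to compound for 15 min beforehand; beads 10 ug/ml, 10 min.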
# Gal4-VP16 FLuc: counter-screen for ROR gamma inhibitors: Gal4-VP16 reporter. Drosophila S2 Gal4-VP16 UAS-luciferase, luminescence, 20 h. AID 2546. 310,000 tested, 3.5% active. Potency, µM (top dose mostly 53.6 µM), for the others: at the highest dose activity, negative = inhibition, actives largely listed as inhibitors;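 note: Gal4-VP16 expression switched on by copper sulfate through the metallothionein promoter; nearly all actives have a fitted effect of over 50% in size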
# DT40 TDP1 CPT: DT40-hTDP1 cell growth loss with CPT. Potency, µM (top dose mostly 46.2 µM), for the others: at the highest dose activity change, negative = growth inhibition, hits mostly inhibitors. chicken DT40 Tdp1-/-;hTDP1 cells + 20 nM CPT, ATP luminescence, 48 h. 420,000 tested, 12% active; note: nearly all actives have a fitted effect of over 55% in size
#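 Cell growth measured by CellTiter-Glo luminescence after a minimum 48 h, 37 C compound exposure with 20 nM CPT in Tdp1-knockout DT40 cells stably expressing hTDP1, seeded 400/well; qHTS titration format.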
# DT40 TDP1 no CPT: qHTS for Inhibitors of human tyrosyl-DNA phosphodiesterase 1 (TDP1): qHTS in cells in absence of CPT; DT40 Tdp1-/- hTDP1 cells, no CPT, ATP luminescence, 48 h; Potency, µM (highest dose often 46.2 µM), for inactives: at the highest dose activity change, negative = growth inhibition, most hits filed as inhibitors; 420,000 tested, 15% active; note: nearly all actives have a fitted effect of over 55% in size
#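 DT40 Tdp1-/-;hTDP1 cells, no CPT (DMSO vehicle only), 400 cells/well; compounds pin-transferred; ≥48 hr, 37 °C; CellTiter-Glo 30 min RT dark, luminescence read.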
# RORgamma inh: blocks mouse ROR gamma transcriptional activity; P51450; Drosophila S2 Gal4-RORgamma UAS-luciferase reporter, 20 h; Potency, µM (doses to about 53.6 µM), inactives show top-dose activity change, negative = inhibition, actives largely listed as inhibitors; 310,000 tested, 5.4% active; AID 2551; note: nearly all actives have a fitted effect of over 60% in size
#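 Luminescence from a UAS-regulated Photinus luciferase reporter in stably transfected Drosophila Schneider cells is measured; decreased signal marks ROR gamma inhibition. Fusion expression is induced by 700 uM copper sulfate for 20 hr.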
# An asterisk follows results filed as active; ? = inconclusive; nt = no result given; ! = a repeat was not active; [ ] = another dose, or the depositor's remark. The list is not random: actives were taken first. Their share in the collection is about 19%. Calls come from the whole dose curve; as a rule, active = well fitted curve in the direction sought with a large enough effect; inconclusive = small, poorly fitted or top-dose-only effect, or another doubt; inactive = no such curve, though single readings can be large; an effect the other way counts as inactive or inconclusive. % is set by controls: 0 for no effect and ±100 for the full control effect; potency is the fitted concentration of half-maximal effect.
SMILES,TDP1 block,Gal4-VP16 FLuc,DT40 TDP1 CPT,DT40 TDP1 no CPT,RORgamma inh
Cc1ccc(S(=O)(=O)N2CCOCC2)cc1C(=O)NC(=S)N1CC(C)OC(C)C1 (configuration not stated),nt,15.8µM*,3.8%,3.5%,4.47µM*
O=C(CN1CCCN(S(=O)(=O)c2ccc(Br)cc2)CC1)Nc1cccc(C(F)(F)F)c1,11.0%,nt,20.6µM*,11.6µM*,nt
COc1ccc(S(=O)(=O)Nc2ccc3c(c2)C(=O)N([C@H](C)CO)C[C@H](C)[C@@H](CN(C)S(=O)(=O)c2ccc(F)cc2)O3)cc1,0.3%,nt,?,?,nt
COc1ccc(NC(=O)c2cc3c(-c4ccccc4F)nn(C)c3s2)c(OC)c1,4.7%,nt,10.3µM*,10.3µM*,nt
Cc1ccc(S(=O)(=O)N2CCN(c3cc4c(cc3[N+](=O)[O-])n(C)c(=O)n4C)CC2)cc1,3.1%,-2.5%,?,16.4µM*,1.7%
COc1ccc(CC(N)c2csc(NC(=O)Nc3ccccc3C(C)C)n2)cc1 (configuration not stated),nt,nt,8.2µM*,16.4µM*,nt
O=C(NCCc1nnc2n1CCN(Cc1cc3ccccc3o1)CC2)c1ccoc1,nt,nt,-13.6%,-14.1%,nt
CCO[C@@H]1OC(C(=O)NCc2nc3ccccc3[nH]2)=C[C@H](c2ccc(C(F)(F)F)cc2)[C@H]1CCCO,5.1%,-8.9%,?,?,42.7%
O=C(/C=C/c1c(F)cccc1Cl)c1ccc(O)cc1,4.8%,2.8%,?,23.1µM*,?
COCCn1c(SCC(=O)N2CCCC2)nnc1-c1ccco1,nt,-2.6%,-0.5%,2.7%,0.7%
Cc1ccc(C)c(S(=O)(=O)N2CCCCC2CCNC(=O)C(=O)NCc2cccnc2)c1 (configuration not stated),-0.1%,nt,?,?,nt
CCCn1c(CN(C)Cc2ccccc2)nc2c1c(=O)n(C)c(=O)n2C,2.6%,?,9.2µM*,10.3µM*,?
Cc1cc2nnn(-c3nnc(-c4ccccc4)c4ccccc34)c2cc1C,0.0%,-7.7%,25.9µM*,?,-2.0%
COc1ccc(CCNC(=S)Nc2ccc(C)cc2C)cc1,0.0%,7.08µM*,?,?,3.98µM*
O=C(Nc1ccccc1Cl)O/N=C/c1ccc(F)cc1,nt,nt,-0.7%,-7.1%,nt
COC(=O)CCC/C=C1/SCC(NC(=O)c2ccccc2)C1O (configuration not stated),1.0%,-3.4%,-5.5%,-5.0%,-4.3%
O=C(CN1C(=O)COc2ccc(S(=O)(=O)N3CCCC3)cc21)N1CCN(c2ccc(Cl)cc2)CC1,9.0%,nt,nt,nt,nt
Cc1ccccc1NC(=O)Cc1nc(COC(=O)c2ccc(NC(N)=O)cc2)cs1,1.4%,nt,?,?,nt
O=C(c1c(F)c(F)c(F)c(F)c1F)N1CCN(c2cccc(C(F)(F)F)c2)CC1,-5.5%,2.6%,?,18.4µM*,1.0%
Cc1cc(C(=O)CSc2nnnn2C)c(C)n1-c1ccc2c(c1)OCCO2,9.4%,-15.4%,?,?,51.1%
CC1(C)c2ccccc2N2CCC(=O)NC21/C=C/c1ccco1 (configuration not stated),0.0%,1.4%,-4.4%,?,-27.1%
CN1CCN(C(=O)CNC(=O)c2cccs2)CC1,-0.1%,nt,7.0%,-7.1%,nt
CCCCCCCCN1C(=O)[C@H](CC(=O)NCc2cccc3ccccc23)C[C@@]2(C(=O)OCC)CCCC=C12,nt,nt,?,16.4µM*,nt
S=c1[nH]nc(Cc2c[nH]c3ccccc23)o1,0.0%,-12.8%,-21.3%,-1.3%,-6.9%
CCCn1c2c(c(O)c(C(=O)NCc3ccccc3)c1=O)CCCC2,nt,-1.6%,?,?,25.9%
SMILES,TDP1 block,Gal4-VP16 FLuc,DT40 TDP1 CPT,DT40 TDP1 no CPT,RORgamma inh
COc1ccc(-c2sc3ccc(N4CCOCC4)cc3c2-c2ccc(O)cc2)cc1,1.7%,nt,?,?,nt
O=C(CSc1ccc2nnc(-c3ccc(F)cc3)n2n1)N1CCCc2ccccc21,2.3%,-12.5%,18.4µM*,16.4µM*,-7.9%
COc1ccc2[nH]c3c(c2c1)CCNC3c1ccc([N+](=O)[O-])o1 (configuration not stated),nt,?,9.2µM*,6.51µM*,-39.2%
N#Cc1cc2ccccc2nc1SCc1ccccn1,-8.6%,?,-19.0%,-0.6%,6.31µM*
CCOc1ccc(CN(C)C(=O)c2ccc(S(=O)(=O)N(C)c3ccccc3OC)cc2)cc1,2.1%,nt,?,10.3µM*,nt
CCOCCCN(Cc1ccco1)C(=O)c1cc2c(=O)[nH]c3ccc(C)cc3c2s1,-2.0%,-1.4%,23.1µM*,11.6µM*,22.9%
O=C(c1cc(Br)c[nH]1)N1CCCCC1,nt,2.1%,-0.9%,-6.3%,7.8%
COc1ccc2ccccc2c1C1NC(=O)c2ccccc2N1 (configuration not stated),nt,nt,2.59µM*,3.66µM*,nt
CCn1c(SCC(=O)c2cccs2)nnc1-c1cccs1,-2.9%,11.6%,-23.9%,-18.3%,-29.1%
COc1ccccc1NC(=O)c1cc2ccc3cccnc3c2[nH]1,6.6%,nt,3.66µM*,25.9µM*,nt
O=C(NCc1ccc(Cl)cc1)NCc1noc2ccccc12,-2.6%,nt,?,?,nt
COc1ccc([N+](=O)[O-])cc1NC(=S)NC(C)=O,-13.7%,1.9%,?,?,-8.6%
CC12CCC(C(=O)N(CSC(=S)N/N=C\c3ccccc3)C1=O)C2(C)C (configuration not stated),2.5%,1.58µM*,5.8µM*,4.61µM*,1.12µM*
Cc1ccc(-n2nc3c(=O)n(CCCC(=O)NCCc4ccccc4Cl)nc(C)c3c2C)cc1,-2.8%,nt,8.2µM*,14.6µM*,nt
CCOc1cc(S(=O)(=O)N2CCN(c3ccc(F)cc3)CC2)c(OCC)cc1-n1cnnn1,6.1%,-2.9%,-21.3%,-16.7%,2.8%
COc1ccc(/C=N/NC(=O)c2ccc(CSc3nc(C)cc(C)n3)cc2)c(OC)c1OC,-0.6%,4.5%,?,?,-21.2%
Cc1ccc(NC(=O)CSc2nccn2Cc2ccco2)c(C)c1,3.7%,-21.9%,-27.6%,-0.1%,?
Oc1c(CNc2ccccc2)cc(COCc2ccccc2)c2cccnc12,1.5%,nt,nt,nt,nt
O=C(NCc1cccc(Cl)c1)c1cc2c(s1)-c1ccccc1SC2,-7.6%,nt,-17.8%,-26.4%,nt
C=CCc1ccccc1OCCSc1nc(-c2cccs2)nc2cc(=O)[nH]n12,-5.3%,nt,?,?,nt
O=C(CN1C2=NCCN2c2ccccc21)c1ccc(Br)cc1,-2.0%,0.0%,?,?,-20.7%
O=C(C[n+]1ccc(-c2ccccc2)cc1)Nc1ccc([N+](=O)[O-])cc1,nt,-6.6%,10.3µM*,14.6µM*,-9.9%
O=C(CSC1=Nc2ccccc2C2=NC(Cc3ccccc3)C(=O)N12)Nc1cccc(Cl)c1 (configuration not stated),3.8%,nt,16.4µM*,25.9µM*,nt
